Data on 30 compounds can be found in PubChem BioAssay (NCATS).

Values without a mark were called inactive. Records with an inconclusive call do not appear. Calls of active or inactive are those of the source. Unless noted, calls follow the shape of the dose curve; as a rule, active = well fitted curve in the direction sought with a large enough effect; inconclusive = small, poorly fitted or top-dose-only effect, or another doubt; inactive = no such curve, though single readings can be large; an effect the other way counts as inactive or inconclusive.

The target of test [1] is Cytochrome P450 1A2 (Homo sapiens) (UniProt P05177). The test is described as follows: p450-cyp1a2 (AID 410; calls by dose curve; also: potency is read from the fitted curve at half-maximal effect). In outline: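 Luminescent readout of luciferin formed from Luciferin-ME by human CYP1A2; data normalized against complete inhibition by 57 uM furafylline. Enzyme 20nM, substrate 100uM at Km, 100mM KPO4 buffer, 60 min reaction at room temperature.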
For test [2], the target named is Mitogen-activated protein kinase 10 (Mus musculus) (UniProt Q61831). The test is described as follows: JNK3 AlphaScreen Assay (AID 530; active = well fitted curve in either direction with a large enough effect, not every such curve was filed as active;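 also: kinase came from lysate of stimulated human HepG2 cells; signal reports phosphorylation of biotinylated GST-cJun 1-79 at Ser73 with 10 µM ATP; series mostly up to about 57 µM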). In outline:
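Inhibitors reduce antibody binding to phosphorylated biotin-cJun, lowering AlphaScreen luminescence. Lysates from HepG2 cells pre-activated by IL-1beta plus TNF-alpha supplied JNK3; compounds were titrated.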

The target of test [3] is Cytochrome P450 3A4 (Homo sapiens) (UniProt P08684). The test is described as follows: qHTS Assay for Activators of Cytochrome P450 3A4 (AID 885). Also: nearly all actives have a fitted effect of over 65% in size. Summed up:
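Quantitative HTS format: compounds preincubated with 20nM human CYP3A4 and Luciferin-PPXE substrate at KM, reaction started by NADPH regeneration, stopped after 60 min, luciferase luminescence read 20 min later.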
(qHTS replaces the single test concentration by a dilution series.)

The target is the same in test [4]. The test is described as follows: qHTS Assay for Inhibitors and Substrates of Cytochrome P450 3A4 (AID 884). Also: potency is read from the fitted curve at half-maximal effect; nearly all actives have a fitted effect of over 50% in size. In outline: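 20 nM human CYP3A4 with 25 uM Luciferin-PPXE (at KM) in 200 mM KPO4, preincubated 10 min with compound; NADPH regeneration started a 60 min RT reaction. Luciferin detected by luminescence, normalized to 57 uM ketoconazole as full inhibition.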

Test [5] deals with Cytochrome P450 2D6 (Homo sapiens) (UniProt P10635). The test is described as follows: qHTS Assay for Inhibitors and Substrates of Cytochrome P450 2D6 (AID 891). Also: potency is read from the fitted curve at half-maximal effect; nearly all actives have a fitted effect of over 60% in size. In outline: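 Human CYP2D6 (5 nM) with 30 uM Luciferin-ME EGE (at Km) in 100 mM KPO4, compound preincubated 10 min, then NADPH regeneration system for 60 min at room temperature. Luciferin read by luminescence; normalized to 1.43 uM quinidine.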

The target in test [6] is Cytochrome P450 2C19 (Homo sapiens) (UniProt P33261). The test is described as follows: qHTS Assay for Inhibitors and Substrates of Cytochrome P450 2C19 (AID 899). Also: potency is read from the fitted curve at half-maximal effect; nearly all actives have a fitted effect of over 60% in size. In outline:
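NADPH-dependent conversion of Luciferin-H EGE (10uM, at KM) by 5nM enzyme in 50mM KPO4, 60 min at 37C following 10 min compound preincubation. Stopped with luciferin detection buffer; luminescence read after 20 min.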

Sequence of Cytochrome P450 2C19 (Homo sapiens) (P33261 whole entry, looked up): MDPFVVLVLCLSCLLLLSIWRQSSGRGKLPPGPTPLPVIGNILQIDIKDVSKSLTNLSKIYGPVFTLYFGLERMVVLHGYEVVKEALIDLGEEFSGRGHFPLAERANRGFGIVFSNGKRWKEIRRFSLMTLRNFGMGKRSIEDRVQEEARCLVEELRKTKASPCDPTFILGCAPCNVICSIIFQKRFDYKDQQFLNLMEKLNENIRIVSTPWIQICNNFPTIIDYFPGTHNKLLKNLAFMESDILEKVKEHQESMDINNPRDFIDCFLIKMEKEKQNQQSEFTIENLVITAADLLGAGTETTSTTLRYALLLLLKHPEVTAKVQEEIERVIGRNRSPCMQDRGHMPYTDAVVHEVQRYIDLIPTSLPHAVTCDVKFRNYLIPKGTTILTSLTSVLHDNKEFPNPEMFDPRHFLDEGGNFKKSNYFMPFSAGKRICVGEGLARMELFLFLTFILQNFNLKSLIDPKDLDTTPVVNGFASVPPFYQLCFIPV
Sequence of Cytochrome P450 2D6 (Homo sapiens) (P10635 whole entry, looked up): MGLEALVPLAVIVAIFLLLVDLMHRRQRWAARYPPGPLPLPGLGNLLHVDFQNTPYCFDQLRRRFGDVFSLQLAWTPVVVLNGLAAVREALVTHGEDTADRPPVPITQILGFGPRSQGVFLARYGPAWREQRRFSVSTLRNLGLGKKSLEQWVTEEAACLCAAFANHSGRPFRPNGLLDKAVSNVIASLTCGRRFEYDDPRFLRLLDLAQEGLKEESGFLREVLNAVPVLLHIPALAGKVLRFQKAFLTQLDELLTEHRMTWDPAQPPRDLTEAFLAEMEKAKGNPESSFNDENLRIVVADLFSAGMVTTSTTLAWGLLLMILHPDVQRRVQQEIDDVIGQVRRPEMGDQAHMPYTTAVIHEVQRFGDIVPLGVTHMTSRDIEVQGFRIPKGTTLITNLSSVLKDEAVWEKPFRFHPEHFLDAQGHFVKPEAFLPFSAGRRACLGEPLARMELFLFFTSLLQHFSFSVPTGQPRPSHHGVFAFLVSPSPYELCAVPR
Sequence of Cytochrome P450 1A2 (Homo sapiens) (P05177 whole entry, looked up): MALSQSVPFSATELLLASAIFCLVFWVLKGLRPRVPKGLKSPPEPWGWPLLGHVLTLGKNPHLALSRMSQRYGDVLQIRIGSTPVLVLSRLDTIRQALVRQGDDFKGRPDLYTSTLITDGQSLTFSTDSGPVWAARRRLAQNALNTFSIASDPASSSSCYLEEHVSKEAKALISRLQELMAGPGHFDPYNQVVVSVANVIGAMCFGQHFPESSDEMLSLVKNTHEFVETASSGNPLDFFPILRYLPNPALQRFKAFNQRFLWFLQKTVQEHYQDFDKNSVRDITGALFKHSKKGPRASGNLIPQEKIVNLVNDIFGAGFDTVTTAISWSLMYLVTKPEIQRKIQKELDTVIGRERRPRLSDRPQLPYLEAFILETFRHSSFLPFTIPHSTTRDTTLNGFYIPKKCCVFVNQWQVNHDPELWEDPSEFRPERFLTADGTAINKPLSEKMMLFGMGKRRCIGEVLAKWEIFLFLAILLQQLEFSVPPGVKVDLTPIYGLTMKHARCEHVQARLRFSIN
Sequence of Cytochrome P450 3A4 (Homo sapiens) (P08684 whole entry, looked up): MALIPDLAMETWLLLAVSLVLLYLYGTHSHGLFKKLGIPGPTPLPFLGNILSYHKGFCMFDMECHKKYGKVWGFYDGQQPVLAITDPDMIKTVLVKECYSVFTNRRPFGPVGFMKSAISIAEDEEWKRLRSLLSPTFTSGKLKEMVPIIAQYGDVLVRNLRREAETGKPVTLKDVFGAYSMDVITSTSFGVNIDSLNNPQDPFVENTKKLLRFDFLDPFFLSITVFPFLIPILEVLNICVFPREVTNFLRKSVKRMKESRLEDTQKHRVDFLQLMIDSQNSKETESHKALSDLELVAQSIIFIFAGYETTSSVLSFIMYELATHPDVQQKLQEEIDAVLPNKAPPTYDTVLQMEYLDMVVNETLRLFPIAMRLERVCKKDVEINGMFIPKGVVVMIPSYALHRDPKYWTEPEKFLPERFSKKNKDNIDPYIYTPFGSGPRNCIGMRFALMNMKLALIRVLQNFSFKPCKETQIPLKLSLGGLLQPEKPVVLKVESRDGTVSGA

On to `CCC/C=C(\CCC)C(NC(=O)c1ccc(-c2ccccc2)cc1)c1ccc(C(=O)OC)cc1` (centres undefined), for which the Potency in test [1] was 631 nM (active). Also, the Potency result in test [2] and in test [3] was “inactive” each time.

`CCCC[C@@H]1C[C@H]1C(NC(=O)c1ccccc1)c1ccc(-c2ccccc2)cc1` (some centres undefined): in test [1], the Potency was 501 nM (active). Moreover, the Potency result in test [2] and in test [3] was “inactive” in each case.

For `CCCC[C@@H]1C[C@H]1C(NC(=O)Cc1ccccc1)c1ccc(-c2ccccc2)cc1` (some centres undefined), the Potency result in test [1], in test [2] and in test [3] was “inactive” in each case.

Regarding `COC(=O)[C@@]1(Cc2ccc(F)cc2)[C@H]2c3cc(C(=O)N(C)C)n(Cc4ccc(C)c(F)c4F)c3C[C@H]2CN1C(=O)c1ccccc1`, the Potency result in test [1], in test [2] and in test [3] was “inactive” in each case. Besides, the Potency in test [4] is 794 nM (active).

For the compound `CCCC[C@H]1C[C@@H]1[C@@H]1N(P(=O)(c2ccccc2)c2ccccc2)[C@](CO)(c2ccccc2)CC12CC2`, the Potency result in test [1], in test [2] and in test [3] was “inactive” in each case. Moreover, the Potency in test [4] is 2000 nM (active); in test [5], 2510 nM (active).

On to `C[C@@]1(C(NC(=O)Cc2ccccc2)c2ccc(-c3ccccc3)cc2)C[C@H]1C1CCCCC1` (some centres undefined), for which the Potency entry in test [1], in test [2] and in test [3] was “inactive” throughout.

Take `COc1ccc2nc3c(c([Si](C)(C)C(C)(C)C)c2c1)Cn1c-3cccc1=O`: the Potency in test [1] is 794 nM (active); in test [4], 1580 nM (active); in test [5], 2000 nM (active); in test [6], 2000 nM (active). Also, the Potency result in test [2] and in test [3] was “inactive” throughout.

Turning to `CCC/C=C(\CCC)C(NS(=O)(=O)CC12CCC(CC1=O)C2(C)C)c1ccc(C(=O)OC)cc1` (centres undefined), the Potency result in test [1], in test [2] and in test [3] was “inactive” in each case. Further, the Potency was 3980 nM (active) in test [4] and 5010 nM (active) in test [5].

On to `COC(=O)[C@@]1(Cc2ccccc2)[C@H]2c3cc(C(=O)N4CCCC4)n(Cc4ccc(C)o4)c3C[C@H]2CN1C(=O)c1ccccc1`, for which the figures for the Potency in test [1] and in test [4] were 12600 nM (active) and 2000 nM (active), respectively. Moreover, the Potency entry in test [2] and in test [3] was “inactive” each time.

`COC(=O)[C@@]1(Cc2ccc(F)cc2)[C@H]2c3cc(C(=O)N4CCCC4)n(Cc4ccc(Cl)c(C(F)(F)F)c4)c3C[C@H]2CN1C(=O)c1ccccc1`: the Potency result in test [1], in test [2] and in test [3] was “inactive” each time. Besides, the Potency in test [4] is 2510 nM (active).

As to `CC(C)c1cccc2nc3c(c(C(C)(C)C)c12)Cn1c-3cccc1=O`, in test [1], the Potency is 12600 nM (active). Besides, the Potency result in test [2] and in test [3] was “inactive” throughout.

On to `CCCCc1c2ccccc2nc2[nH]c3ccccc3c12`, for which, in test [1], the Potency is 200 nM (active). Further, the Potency entry in test [2] and in test [3] was “inactive” each time.

Regarding `COC(=O)[C@@]1(Cc2ccc(OC)cc2)[C@@H]2[C@@H](CC(=O)[C@H]2CC(=O)C(=O)N2CCCC2)CN1C(=O)c1ccccc1`, the Potency result in test [1], in test [2] and in test [3] was “inactive” throughout. Besides, the Potency in test [4] is 794 nM (active).

For `c1ccc(-c2c3ccccc3nc3[nH]c4ccccc4c23)cc1`, the Potency in test [1] was 501 nM (active). Besides, the Potency entry in test [2] and in test [3] was “inactive” throughout.

In the case of `COC(=O)[C@@]1(Cc2ccccc2)[C@H]2c3cc(C(=O)N4CCCC4)n(C)c3C[C@H]2CN1C(=O)c1ccccc1`, the Potency was 25100 nM (active) in test [1], 3980 nM (active) in test [4] and 3980 nM (active) in test [6]. In addition, the Potency result in test [2] and in test [3] was “inactive” in each case.

Regarding `CC[C@@]1(O)C(=O)COc2c1cc1n(c2=O)Cc2c-1nc1cccc(C(C)C)c1c2[Si](C)(C)C`, in test [1], the Potency was 7940 nM (active). For the same compound, the Potency entry in test [2] and in test [3] was “inactive” in each case.

As for `CC(C)(C)C(=O)NC(c1ccc(Cl)cc1)[C@]1(C)C[C@H]1C1CCCCC1` (some centres undefined), the Potency entry in test [1], in test [2] and in test [3] was “inactive” throughout.

Consider `CCC/C=C(\CCC)C(NC(=O)c1cccs1)c1ccc(C(F)(F)F)cc1` (centres undefined), for which the Potency in test [1] was 3160 nM (active); in test [4] it was 2510 nM (active); in test [6], 316 nM (active). For the same compound, the Potency entry in test [2] and in test [3] was “inactive” throughout.

In the case of `CCCC[C@@H]1C[C@H]1C(NC(=O)Cc1ccccc1)c1ccc(Cl)cc1` (some centres undefined), the Potency in test [1] was 2510 nM (active); in test [4], 2510 nM (active); in test [6], 50.1 nM (active). In addition, the Potency result in test [2] and in test [3] was “inactive” throughout.

`COC(=O)c1ccc(C(NC(=O)c2ccco2)[C@]2(C)C[C@H]2C2CCCCC2)cc1` (some centres undefined): the Potency entry in test [1], in test [2] and in test [3] was “inactive” throughout. The Potency in test [4] is 7940 nM (active).

In the case of `CCC/C=C(\CCC)C(NP(=O)(c1ccccc1)c1ccccc1)c1ccc(-c2ccccc2)cc1` (centres undefined), the Potency in test [1] is 2510 nM (active); in test [4], 3980 nM (active). Further, the Potency result in test [2] and in test [3] was “inactive” throughout.

On to `COC(=O)[C@@]1(Cc2ccc(OC)cc2)[C@@H]2C(=CC(=O)[C@H]2CC(=O)C(=O)N(C)C)CN1C(=O)c1ccccc1`, for which the Potency entry in test [1], in test [2] and in test [3] was “inactive” in each case.

`COC(=O)[C@@]1(Cc2ccc(OC)cc2)[C@@H]2C(=CC(=O)[C@H]2CC(=O)C(=O)N2CCCC2)CN1C(=O)c1ccccc1`: the Potency entry in test [1], in test [2] and in test [3] was “inactive” in each case.

Take `Cc1c2c(nc3ccccc13)-c1cccc(=O)n1C2`: in test [1], the Potency is 100 nM (active). Also, the Potency result in test [2] and in test [3] was “inactive” each time.

As to `COC(=O)[C@H]1C[C@@H]1[C@H](NC(=O)c1cccnc1)c1ccccc1`, the Potency is 12600 nM (active) in test [1] and 5010 nM (active) in test [4]. Moreover, the Potency result in test [2] and in test [3] was “inactive” each time.

On to `CC(C)c1cccc2cc3c(nc12)-c1cccc(=O)n1C3`, for which the Potency in test [1] was 501 nM (active). Further, the Potency result in test [2] and in test [3] was “inactive” throughout.

In the case of `CCCC[C@@H]1C[C@H]1C(NC(=O)c1ccccc1)c1ccc(Cl)cc1` (some centres undefined), the values for the Potency in test [1], in test [4] and in test [6] were 1000 nM (active), 3980 nM (active) and 631 nM (active), respectively. The Potency result in test [2] and in test [3] was “inactive” in each case.

In the case of `COC(=O)[C@@]1(Cc2ccc(F)cc2)[C@H]2c3cc(C(=O)N4CCCC4)n(Cc4ccc(C)c(F)c4F)c3C[C@H]2CN1C(=O)c1ccccc1`, the Potency entry in test [1], in test [2] and in test [3] was “inactive” throughout. In addition, in test [4], the Potency was 2510 nM (active).

Turning to `CCCc1cc2c(n1Cc1ccc(OC)cc1)C(C)C1CN(C(=O)c3ccccc3)C(C)(C(=O)OC)C21` (centres undefined), the Potency in test [1] was 15800 nM (active); in test [4], 3160 nM (active). Also, the Potency result in test [2] and in test [3] was “inactive” throughout.

For `CCC/C=C(\CCC)C(NC(=O)c1ccccc1)c1ccccc1` (centres undefined), the Potency in test [1] was 10000 nM (active). For the same compound, the Potency entry in test [2] and in test [3] was “inactive” throughout.
